Source: PubChem BioAssay AID1159580 (chemical genetic matrix, 2015)
Values joined by “and” are separate entries in the source; they are usually repeats but may differ in a detail not shown here. Identical values can stand only once. In all, about 5,500 compounds went through this assay and about 2,000 (36%) were called active. Roughly 18% stayed inconclusive and do not appear here. Rule as the data show it: active = normalized growth mostly below about 0.91 (no sharp cut-off); inconclusive = no clear call, values can overlap the other calls; inactive = mostly above about 0.92. Some of the results follow.

Assay: chemical genetic growth profiling, strain panel (AID 1159580);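 also: tested at 20 µM; growth read once vehicle control cultures reached saturation at 30 °C; 1 = growth at the plate median or of vehicle wells; lower values mean less growth of the strain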
Settings: S. cerevisiae deletion strains, growth OD

Measured: normalized growth

CCn1cc(C(=O)O)c(=O)c2cc(F)c(N3CCNCC3)cc21
inactive: locus YAL013W, strain DEP1, hits give low values 1 | locus YAL021C, strain ccr4, hits give low values 0.967 | locus YAL026C, strain drs2, hits give low values 0.978 | locus YAL030W, strain snc1, hits give low values 0.988 | locus YBL061C, strain skt5, hits give low values 0.991 | locus YBR009C, strain hhf1, hits give low values 0.983 | locus YBR021W, strain FUR4, hits give low values 0.905 | locus YBR023C, strain chs3, hits give low values 0.989 | locus YBR171W, strain sec66, hits give low values 0.988 | locus YBR229C, strain ROT2, hits give low values 1.01 | locus YBR231C, strain swc5, hits give low values 0.986 | locus YBR279W, strain paf1, hits give low values 0.978 | locus YCL011C, strain gbp2, hits give low values 0.983 | locus YCL016C, strain dcc1, hits give low values 0.998 | locus YCL029C, strain bik1, hits give low values 1 | locus YCL061C, strain MRC1, hits give low values 0.989 | locus YCL069W, strain vba3, hits give low values 0.966 | locus YCR088W, strain abp1, hits give low values 0.992 | locus YDL005C, strain med2, hits give low values 0.973 | locus YDL035C, strain GPR1, hits give low values 1 | locus YDL040C, strain nat1, hits give low values 0.99 | locus YDL074C, strain BRE1, hits give low values 1.02 | locus YDL101C, strain DUN1, hits give low values 1 | locus YDL134C, strain PPH21, hits give low values 0.994 | locus YDL185W, strain tfp1, hits give low values 0.998 | locus YDL192W, strain arf1, hits give low values 0.995 | locus YDR001C, strain nth1, hits give low values 0.98 | locus YDR069C, strain doa4, hits give low values 0.964 | locus YDR101C, strain arx1, hits give low values 0.972 | locus YDR137W, strain rgp1, hits give low values 0.97 | locus YDR159W, strain sac3, hits give low values 0.948 | locus YDR162C, strain NBP2, hits give low values 0.997 | locus YDR195W, strain ref2 0.962 | locus YDR297W, strain sur2, hits give low values 0.992 | locus YDR318W, strain mcm21, hits give low values 0.995 | locus YDR334W, strain swr1, hits give low values 0.981 | locus YDR335W, strain msn5, hits give low values 0.928 | locus YDR388W, hits give low values 1 | locus YDR392W, strain spt3, hits give low values 0.873 | locus YDR502C, strain sam2, hits give low values 1.01 | locus YEL003W, strain gim4, hits give low values 0.984 | locus YEL037C, strain rad23, hits give low values 0.976 | locus YEL061C, strain CIN8 (second series), hits give low values 0.97 | locus YEL061C, strain CIN8, hits give low values 1.01 | locus YER015W, strain faa2, hits give low values 0.987 | locus YER016W, strain bim1, hits give low values 0.986 | locus YER110C, hits give low values 0.996 | locus YER111C, strain swi4, hits give low values 0.975 | locus YER155C, strain BEM2 (second series), hits give low values 0.95 | locus YER155C, strain BEM2, hits give low values 1.01 | locus YER167W, strain BCK2, hits give low values 1 | locus YFR010W, strain ubp6, hits give low values 0.972 | locus YGL078C, strain dbp3, hits give low values 0.998 | locus YGL086W, strain mad1, hits give low values 0.992 | locus YGL167C, strain pmr1, hits give low values 0.985 | locus YGL173C, strain kem1, hits give low values 0.98 | locus YGL227W, strain vid30, hits give low values 0.979 | locus YGL240W, strain doc1, hits give low values 0.973 | locus YGL248W, strain PDE1, hits give low values 1 | locus YGL253W, strain hxk2, hits give low values 0.995 | locus YGR078C, strain PAC10, hits give low values 1 | locus YGR135W, strain pre9, hits give low values 0.988 | locus YGR229C, strain SMI1, hits give low values 1.02 | locus YGR252W, strain gcn5, hits give low values 0.912 | locus YHR013C, strain ard1, hits give low values 0.928 | locus YHR027C, strain rpn1, hits give low values 0.987 | locus YHR030C, strain SLT2, hits give low values 0.999 and 0.974 | locus YHR079C, strain IRE1 (second series), hits give low values 0.995 | locus YHR079C, strain IRE1, hits give low values 0.974 | locus YHR094C, strain hxt1, hits give low values 0.998 | locus YHR129C, strain ARP1, hits give low values 1 | locus YHR142W, strain chs7, hits give low values 0.971 | locus YHR200W, strain rpn10, hits give low values 0.998 | locus YIL066C, strain RNR3, hits give low values 1.01 | locus YIL073C, strain SPO22, hits give low values 1 | locus YIL125W, strain kgd1, hits give low values 1 | locus YIR030C, strain dcg1, hits give low values 0.999 | locus YJL092W, strain hpr5, hits give low values 0.982 | locus YJL095W, strain BCK1 (second series), hits give low values 0.993 | locus YJL095W, strain BCK1, hits give low values 0.991 and 0.996 | locus YJL115W, strain asf1, hits give low values 0.976 | locus YJL129C, strain trk1, hits give low values 0.929 | locus YJL134W, strain LCB3, hits give low values 1 | locus YJL154C, strain vps35, hits give low values 0.974 | locus YJL164C, strain tpk1, hits give low values 0.988 | locus YJL166W, strain qcr8, hits give low values 1 | locus YJL168C, strain set2, hits give low values 1 | locus YJL187C, strain SWE1 (second series), hits give low values 1.01 | locus YJL187C, strain SWE1, hits give low values 0.985
